# Laboratory results: PubChem BioAssay AID651692 (Broad Institute, 2012)
# Potency and affinity values are given separately. The source made the active and inactive calls.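 Rule for the calls: active = fitted half-maximal concentration for loss of cell signal no higher than twice the top valid tested concentration; inconclusive = flat curve at 30 to 70% inhibition, or poor fit; inactive = flat within 30%, signal rise, or potency above limit.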
# Assay: cytotoxicity toward MDA-MB-231 breast cancer cells – cell-based, CellTiter-Glo luminescence, cherry-pick, cytotoxicity control for RAD54 inhibitor project, dose response (AID 651692);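 note: more negative values mean stronger loss of viable cell signal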
# Details: MDA-MB-231 viability, 24 h; series mostly up to 26 µM
row,Structure (SMILES),outcome
1,CCN1CCN(c2cc(C)c3cc(NC(=S)N4CCC5(CC4)OCCO5)ccc3n2)CC1,inactive
2,CN(C)CCCN1C(=O)c2cccc3cccc(c23)C1=O,inactive
3,Nc1c(C(=O)NCCN2CCOCC2)c2nc3ccccc3nc2n1-c1ccccc1,inactive
4,Cc1ccc2[nH]c(=O)c3cc(C(=O)NCCN4CCN(C)CC4)sc3c2c1,inactive
5,CC1CCCCN1CCNC(=O)c1cc2c(=O)n(C)c3ccccc3c2n1C (stereo unspecified),inactive
6,Cc1cccc(-c2cc(N3CCCN(C)CC3)n3nccc3n2)c1,inactive
7,COc1cccc2c1-c1c(O)cccc1C2=O,inactive
8,Cc1cccn2c(=O)c3cc(C#N)c(=O)n(CCCN4CCOCC4)c3nc12,inactive
9,CCCN(CCC)CCCNC(=O)c1cc2c(=O)[nH]c3ccccc3c2s1,inactive
10,CCN(CC)CCNc1nc2cc(OC)c(OC)cc2c2nc(-c3ccccc3)nn12,inactive
11,CCN1CCN(CCCNC(=O)c2cc3cc4ccc(OC)cc4nc3o2)CC1,inactive
12,NNC(=O)c1oc2nc(-c3cccs3)cc(-c3ccco3)c2c1N,inactive
13,CC1CCN(CCCNC(=O)c2cc3c(Cl)nc4ccccc4c3s2)CC1,inactive
14,COc1ccc2nc(C)cc(Nc3ccc(N4CCOCC4)cc3)c2c1,inactive
15,CCCCN(CC)CCNC(=S)Nc1ccc2nc(N3CCN(C)CC3)cc(C)c2c1,inactive
16,COc1ccc(Nc2nc(N3CCCCC3)nc3ccccc23)c(OC)c1,inactive
17,Cc1cc2ccc3ccccc3c2cc1CN(C)C,inactive
18,Cc1cc(N2CCN(C)CC2)nc2ccc(NC(=S)NCCN3CCc4ccccc4C3)cc12,inactive
19,Cc1nc2ccccc2c2oc(C(=O)NCCCN3CCC(C)CC3)cc12,inactive
20,COc1ccc(Nc2cc(C)nc3ccc(OC)cc23)cc1,inactive
21,COc1cccc(-c2cc3nc(NCCN4CCCC4)n(C)c(=O)c3s2)c1,inactive
